Laboratory results from the supplement of paper PMC10849652.
Of roughly 8,800 targets only a part is listed; those with a hit were picked by preference. About 0.5% of all pairs of compound and target were hits.

How the values were obtained:
Test in all cases: log2 fold change, soluble protein after heating vs DMSO (PISA); higher = thermal stabilisation; K562 lysate, 10 uM; active = over 0.2 and 3.5 SD of the protein, either way, in both replicates (recomputed)
[1] = compound: C1=CC2=NC=CN=C2C=C1/C=C/3\C(=O)NC(=O)S3
Method in brief: (§1)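 Values give the log-two fold change in thermal stability against solvent controls, from duplicates. Crude K562 extract at 1 mg/mL protein, made by dounce homogenisation in PBS pH 7.4 with 1 mM MgCl2, was treated with 10 μM compound for 30 min. After 3 min heating across 48°C-58°C, aliquots were pooled, adjusted to 0.5% NP-40 at 4°C and centrifuged at 21,000xg for 90 min. The supernatant was measured by TMTpro 16plex LC-MS/MS with channel sums equalised.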

[2] = compound: C/C(=N\NC(=O)C1=CC(=CC=C1)S(=O)(=O)N2CCOCC2)/C3=C(C=CC(=C3)Cl)O
Method in brief: as §1

[3] = compound: C1=CC2=C(C=CC(=C2)/C=C\3/C(=O)NC(=NCC4=CC=CS4)S3)N=C1
Method in brief: as §1

[4] = compound: C1=CC=C2C(=C1)C3=NNC4=CC=CC(=C43)C2=O
Method in brief: as §1

[5] = compound: C1CCN(C1)C(=O)NC2=CC=CC(=C2)NC3=NC=C(C(=N3)NCCC4=CN=CN4)Br
Method in brief: as §1

[6] = compound: C1CN(CCC1(CC2=CC=C(C=C2)Cl)N)C3=NC=NC4=C3C=CN4
Method in brief: as §1

erlotinib = compound: C#Cc1cccc(Nc2ncnc3cc(OCCOC)c(OCCOC)cc23)c1 [erlotinib]
Method in brief: as §1

[7] = compound: C1=CC(=CC=C1C2=NC3=C(N2)C=C(C=C3)C(=O)N)OC4=CC=C(C=C4)Cl
Method in brief: as §1

Measured: log2 fold change

PHGDH, A0A286YFE1
inactive: [1] -0.166

PHC1 (UniProt P78364)
Sequence of UniProt P78364 (P78364 whole entry, looked up): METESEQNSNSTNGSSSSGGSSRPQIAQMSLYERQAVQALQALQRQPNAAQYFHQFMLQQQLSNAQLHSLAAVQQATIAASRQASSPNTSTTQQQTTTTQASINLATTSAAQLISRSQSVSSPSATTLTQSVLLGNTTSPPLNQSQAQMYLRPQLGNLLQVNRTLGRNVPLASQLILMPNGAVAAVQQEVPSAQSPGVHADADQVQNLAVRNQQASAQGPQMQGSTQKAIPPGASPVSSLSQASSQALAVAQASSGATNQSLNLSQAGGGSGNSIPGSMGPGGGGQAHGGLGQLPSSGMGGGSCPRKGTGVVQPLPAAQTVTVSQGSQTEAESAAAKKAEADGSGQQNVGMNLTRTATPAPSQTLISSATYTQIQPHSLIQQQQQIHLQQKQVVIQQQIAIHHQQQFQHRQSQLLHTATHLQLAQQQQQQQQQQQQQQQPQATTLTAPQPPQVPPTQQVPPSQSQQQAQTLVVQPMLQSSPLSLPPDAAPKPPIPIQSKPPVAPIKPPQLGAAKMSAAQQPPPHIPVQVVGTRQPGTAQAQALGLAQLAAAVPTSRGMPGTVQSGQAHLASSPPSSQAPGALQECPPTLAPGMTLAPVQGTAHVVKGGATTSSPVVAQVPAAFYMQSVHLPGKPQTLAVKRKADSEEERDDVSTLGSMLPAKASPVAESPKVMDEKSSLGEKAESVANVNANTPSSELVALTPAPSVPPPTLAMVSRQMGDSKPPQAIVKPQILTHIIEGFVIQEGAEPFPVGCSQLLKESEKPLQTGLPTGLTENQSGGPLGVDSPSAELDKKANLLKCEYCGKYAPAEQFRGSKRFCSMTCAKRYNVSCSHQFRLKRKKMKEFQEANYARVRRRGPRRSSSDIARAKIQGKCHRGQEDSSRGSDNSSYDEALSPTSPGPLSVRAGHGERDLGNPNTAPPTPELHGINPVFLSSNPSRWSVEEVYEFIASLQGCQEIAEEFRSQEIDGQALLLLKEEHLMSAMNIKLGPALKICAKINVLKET
inactive: [2] 0.032 | [3] -0.004 | [1] -0.075 | [4] -0.051 | [5] 0.021 | [6] -0.01

PTK2 isoform 2 (UniProt Q05397)
Sequence of UniProt Q05397 (Q05397 whole entry, looked up): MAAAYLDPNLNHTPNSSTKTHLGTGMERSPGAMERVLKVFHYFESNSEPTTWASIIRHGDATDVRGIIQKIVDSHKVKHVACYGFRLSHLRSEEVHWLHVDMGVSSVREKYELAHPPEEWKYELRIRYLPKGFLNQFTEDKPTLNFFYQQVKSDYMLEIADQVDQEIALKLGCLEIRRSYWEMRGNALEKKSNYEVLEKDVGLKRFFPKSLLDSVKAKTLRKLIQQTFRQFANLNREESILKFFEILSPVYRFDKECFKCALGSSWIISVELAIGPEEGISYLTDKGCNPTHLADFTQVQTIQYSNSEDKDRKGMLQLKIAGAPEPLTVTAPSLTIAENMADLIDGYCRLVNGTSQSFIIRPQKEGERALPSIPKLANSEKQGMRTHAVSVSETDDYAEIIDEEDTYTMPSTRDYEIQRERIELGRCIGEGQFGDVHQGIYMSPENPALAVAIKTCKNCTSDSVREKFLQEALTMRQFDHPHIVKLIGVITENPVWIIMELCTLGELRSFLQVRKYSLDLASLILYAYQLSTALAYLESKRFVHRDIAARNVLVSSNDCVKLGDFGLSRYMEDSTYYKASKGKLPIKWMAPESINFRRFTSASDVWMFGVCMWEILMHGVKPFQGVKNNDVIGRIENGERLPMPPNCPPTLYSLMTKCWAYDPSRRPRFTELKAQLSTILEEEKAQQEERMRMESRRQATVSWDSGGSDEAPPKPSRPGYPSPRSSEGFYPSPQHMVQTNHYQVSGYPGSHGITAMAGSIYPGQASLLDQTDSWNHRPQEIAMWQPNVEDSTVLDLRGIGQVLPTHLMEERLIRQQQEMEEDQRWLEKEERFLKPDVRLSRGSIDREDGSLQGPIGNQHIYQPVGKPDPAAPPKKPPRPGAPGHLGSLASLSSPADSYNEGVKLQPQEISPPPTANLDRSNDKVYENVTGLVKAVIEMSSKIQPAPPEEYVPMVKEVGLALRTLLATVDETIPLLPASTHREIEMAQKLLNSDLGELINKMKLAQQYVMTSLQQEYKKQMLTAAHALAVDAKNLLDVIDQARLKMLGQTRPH
inactive: erlotinib 0.002 | [7] 0.006 | [1] -0.114 | [5] 0.193 | [6] -0.016
